Data from the supplement of paper PMC6555819.

system: LXRb:RXRa (NR concentration 270 nM, RXRa partner concentration 90 nM); test: PBM binding z-score (relative to random genomic background probes); higher = stronger binding; sequences stand for … in GC…GCGATTGACAGCGTAGAATGAAGG
Procedure, shortened: (§1)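 Binding z-scores take random background probes as their reference. They come from custom Agilent 4×180K protein-binding microarrays incubated 1 h with ligand-free nuclear receptor dimers, with antibodies against each partner (one per run) detecting binding. Scanned fluorescence was regression-normalized.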

Point of comparison: GATACAGGGTCAGCTAGAGGTCAGAGTATGGAAA, PBM binding z-score 4.98. Against it:
- CGTCCAAGGTCAGCAGGTCAGAGAAAGCGACGTG — lower, 3.26
- CGTCCAAGGTCAAAGGTCACTGAAGAGATGACGG — higher, 7.05
- TCTAGTTGGTCACGGAGGTCACACGCGACGGGTA — lower, 3.14
- TCATATAGGTTAAAGGTGAAAGTCGGTGTGGTAA — lower, 3.59
- CAAACTAGGTCACGAGGTCAAAGTCCGCTTCCCG — higher, 5.41
- CCTACTGGGCCAAGGTCTTTGATCAGTCAAAGCA — lower, -0.54
- CGTCCAAGGTCAATGCTAGCTCAGTGAAAGCATT — lower, 3.45
- CCTAGTGGGCCAAAGGTCATTGATTCCAATGCTC — higher, 5.23
- CCTGCTAGGTCAAGGGTCAGCTAAAGCAGCTCGC — lower, 3.85
- AGTCAAATTTCACTAGGTAACGTAAGATTCAGCT — lower, 0.0425
- ACTCGGAGGGCAAAGGTCAGAGCTACGCCAGTGA — lower, 4.14
- AGAATGGGGTTAAGATCAGGGAAACAGAATACAT — lower, 4.19
- TCATATAGGTAATCAGGTGAAAGTCCGTAAGTTA — lower, 0.96
- CGTCCAAGGTCAAGGTCACTGAAAGAGACTCGAA — higher, 5.23
- CGTCCAAGCTCAGCAGGTCAGTGAAAGCGACGTG — lower, 0.048
- CGAACTAGGTCAAAGGACACTGAAAGGCGACGTA — lower, 2.15

system: LXRb homodimer (NR concentration 270 nM); test: as above
Procedure, shortened: as §1

Point of comparison: CCAGACAGGTGAAAGGTCACTCAGTCTGGTACGC, PBM binding z-score 0.389. Against it:
- TATACAGGGTCAAAGGGCAGAGTACGAATGTCGA — higher, 3.33
- CGTCCAAGGTCAAAGGTCAGGGAAGAGATGACGG — higher, 1.53
- CAAACTAGGTCACCGGAAGGTCAAAGTTCGCATG — higher, 1.86
- TAGCCTAGGTTATGCGGGCCAGTATAGTGTCGGC — lower, -1.29
- CCTACTGGGCCAAAAAGGCCATTGATGCCGATAA — lower, -1.1
- CGAACTAGGTCAAAGGCCAGTGAAAGGCGACGTA — lower, -0.821
- ATCTCTAGGTTAAAGTTCAGTGAATCCCGAGGAT — higher, 1.62
- CCGACTGGGGCAAAGGTTACGATACTCAGTACGA — lower, -1.04
- ACTCGGAGGACAGAGGTCAGAGCTACGCCAGTGA — lower, -0.0333
- CAAACTAGGTCACAGAGGTCAAAGTTCGTGCGTA — higher, 2.18
- CAATCTAGGTCACAGAGGTCAAAGTCCGTGCGTA — higher, 2.8
- ACTAGCAGGTCAAGGGTCACTCAAGATTAGTCCG — higher, 0.671
- CATACACGGTCAGCTAGGCCAGAGTAGGGACGGC — higher, 0.421
- GCTTCCGGGTCAAAGGTTATAGCATGAATAGAAT — higher, 0.776
- TCAGATAGGTAAAGGTGAAAGTCGAACGATATGA — lower, -0.401
- ATATGTAGGTCAGGGTCATTCAGAAAGTAGGGAA — higher, 2.07
- CTAACTAGGTCACCGGAAGGTCAAAGTCCGCATG — higher, 1.15
- CGTCCAAGGTCAGCAGGTGAGTGAAAGCGACGTG — lower, -0.689
- TCTAGTAGGTCACGGAGGTCACACACGACGGGTA — higher, 1.44
- TCATATAGGTAATAAAGGTGAAAGTCGGCATCTA — lower, 0.336
- CAAAATAGGTCAAGGTCAAAGTCGGTTTGTGCCA — higher, 2.2
- CGTCCAAGGTCAGCAGGTCAGAGAAAGCGACGTG — lower, -0.208
- CGTCCAAGGTCAAAGGTCACTGAAGAGATGACGG — higher, 2.19
- TCTAGTTGGTCACGGAGGTCACACGCGACGGGTA — higher, 0.904
- TCATATAGGTTAAAGGTGAAAGTCGGTGTGGTAA — higher, 0.683
- CAAACTAGGTCACGAGGTCAAAGTCCGCTTCCCG — higher, 1.09
- CCTACTGGGCCAAGGTCTTTGATCAGTCAAAGCA — lower, -0.812
- CGTCCAAGGTCAATGCTAGCTCAGTGAAAGCATT — higher, 0.696
- CCTAGTGGGCCAAAGGTCATTGATTCCAATGCTC — higher, 0.768
- CCTGCTAGGTCAAGGGTCAGCTAAAGCAGCTCGC — lower, -0.198
- AGTCAAATTTCACTAGGTAACGTAAGATTCAGCT — lower, 0.175
- ACTCGGAGGGCAAAGGTCAGAGCTACGCCAGTGA — lower, -0.447
- GATACAGGGTCAGCTAGAGGTCAGAGTATGGAAA — lower, 0.386
- AGAATGGGGTTAAGATCAGGGAAACAGAATACAT — higher, 2.1
- TCATATAGGTAATCAGGTGAAAGTCCGTAAGTTA — lower, 0.374
- CGTCCAAGGTCAAGGTCACTGAAAGAGACTCGAA — higher, 0.938
- CGTCCAAGCTCAGCAGGTCAGTGAAAGCGACGTG — lower, -1.03
- CGAACTAGGTCAAAGGACACTGAAAGGCGACGTA — lower, -0.198

system: PPARa:RXRa (NR concentration 270 nM, RXRa partner concentration 90 nM); test: as above
Procedure, shortened: as §1

Point of comparison: CATACACGGTCAGCTAGGCCAGAGTAGGGACGGC, PBM binding z-score -0.409. Against it:
- TATACAGGGTCAAAGGGCAGAGTACGAATGTCGA — higher, 6.52
- CAAACTAGGTCACCGGAAGGTCAAAGTTCGCATG — higher, 6.44
- CCTACTGGGCCAAAAAGGCCATTGATGCCGATAA — higher, 0.629
- CGAACTAGGTCAAAGGCCAGTGAAAGGCGACGTA — higher, 5.83
- ATCTCTAGGTTAAAGTTCAGTGAATCCCGAGGAT — higher, 5.59
- CCGACTGGGGCAAAGGTTACGATACTCAGTACGA — higher, 5.62
- ACTCGGAGGACAGAGGTCAGAGCTACGCCAGTGA — higher, 3.83
- CAAACTAGGTCACAGAGGTCAAAGTTCGTGCGTA — higher, 6.83
- CCAGACAGGTGAAAGGTCACTCAGTCTGGTACGC — higher, 6.31
- CAATCTAGGTCACAGAGGTCAAAGTCCGTGCGTA — higher, 6.7
- ACTAGCAGGTCAAGGGTCACTCAAGATTAGTCCG — higher, 6.3
- GCTTCCGGGTCAAAGGTTATAGCATGAATAGAAT — higher, 6.97
- ATATGTAGGTCAGGGTCATTCAGAAAGTAGGGAA — higher, 6.06
- CTAACTAGGTCACCGGAAGGTCAAAGTCCGCATG — higher, 6.52
- CGTCCAAGGTCAGCAGGTGAGTGAAAGCGACGTG — higher, 4.13
- TCTAGTAGGTCACGGAGGTCACACACGACGGGTA — higher, 6.41
- TCATATAGGTAATAAAGGTGAAAGTCGGCATCTA — higher, 3.1
- CGTCCAAGGTCAGCAGGTCAGAGAAAGCGACGTG — higher, 4.78
- CGTCCAAGGTCAAAGGTCACTGAAGAGATGACGG — higher, 7.23
- TCTAGTTGGTCACGGAGGTCACACGCGACGGGTA — higher, 3.95
- TCATATAGGTTAAAGGTGAAAGTCGGTGTGGTAA — higher, 6.28
- CAAACTAGGTCACGAGGTCAAAGTCCGCTTCCCG — higher, 6.85
- CGTCCAAGGTCAATGCTAGCTCAGTGAAAGCATT — higher, 4.83
- CCTAGTGGGCCAAAGGTCATTGATTCCAATGCTC — higher, 6.76
- CCTGCTAGGTCAAGGGTCAGCTAAAGCAGCTCGC — higher, 5.91
- ACTCGGAGGGCAAAGGTCAGAGCTACGCCAGTGA — higher, 6.1
- GATACAGGGTCAGCTAGAGGTCAGAGTATGGAAA — higher, 5.57
- AGAATGGGGTTAAGATCAGGGAAACAGAATACAT — higher, 5.62
- TCATATAGGTAATCAGGTGAAAGTCCGTAAGTTA — higher, 2.68
- CGAACTAGGTCAAAGGACACTGAAAGGCGACGTA — higher, 5.49
